High-throughput results as filed in PubChem.
In the library only some 0.44% were active in any assay of this set; here they are far more common.
GoLoco inh red = blocks human Gai1 binding to RGS12 GoLoco peptide, red readout; Potency, µM (doses to about 61.6 µM), for the others: top-dose activity, negative = inhibition, usual class: inhibitors; Gai1:RGS12 GoLoco peptide FP, rhodamine, 10 min; 230,000 tested, 0.44% active; P63096; AID 880; active = well fitted inhibition curve with a large enough effect, not every such curve was filed as active; inactive = no such curve, though single readings can be large or run the other way; also: % is scaled to controls: 0 for no effect and ±100 for the full control effect; nearly all actives have a fitted effect of over 30% in size
Target sequence (P63096 whole entry, looked up): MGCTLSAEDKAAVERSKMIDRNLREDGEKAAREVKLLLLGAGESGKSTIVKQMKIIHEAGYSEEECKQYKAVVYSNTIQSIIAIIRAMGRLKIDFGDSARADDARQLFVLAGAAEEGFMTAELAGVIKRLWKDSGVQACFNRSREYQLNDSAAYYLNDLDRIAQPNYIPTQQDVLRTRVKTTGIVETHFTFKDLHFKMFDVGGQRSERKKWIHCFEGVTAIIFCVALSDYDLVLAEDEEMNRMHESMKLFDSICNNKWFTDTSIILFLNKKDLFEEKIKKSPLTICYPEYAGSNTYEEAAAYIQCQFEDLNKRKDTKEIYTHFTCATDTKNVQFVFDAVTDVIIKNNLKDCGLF
TR SRC2 fluor cs = alters Texas Red total fluorescence, flagging assay interference. 280,000 tested, 0.29% active. TRb/SRC2 Texas Red total fluorescence interference. Potency, µM (highest dose often 106 µM), inactives show top-dose fluorescence change, negative = quenching; active = well fitted curve in either direction with a large enough effect; inconclusive = small, poorly fitted or top-dose-only effect; also: % is scaled to controls: 0 for no effect and ±100 for the full control effect
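Human TRb ligand-binding domain at 0.6 uM with 20 nM Texas Red SRC2 peptide in Tris buffer containing 1 uM T3 and 5% DMSO, incubated with compound 5 h at ambient temperature. Total fluorescence (555/632 nm) calculated as parallel + 2 × perpendicular.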
ERG-DNA inh = ERG Ets/DNA interaction inhibition; P11308; fluorescence polarization, His-ERG Ets domain / labelled DNA; Potency, µM (top dose mostly 76.9 µM), for inactives: top-dose FP activity, negative = inhibition, hits mostly inhibitors; 370,000 tested, 0.028% active; AID 624246; active = well fitted inhibition curve with a large enough effect in the polarisation, with a control signal flat; inconclusive = small, poorly fitted or top-dose-only effect, or effect the other way, or a change in a side signal; inactive = no such curve, though single readings can be large or run the other way; the % refers to the polarisation;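 also: polarization taken with two DNA probes labelled with fluorescein and Texas red; % of control where 0% means no effect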
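His-tagged ERG Ets domain (1 uM in the protein solution; 300mM KCl, 50mM Tris-HCl, 1mM EDTA, 1mM DTT, pH 7.5) received compound, then a probe mix of 5 nM fluorescein-DNA and 100nM Texas-615-DNA. Fluorescence polarization was read for both dyes.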
TRb-SRC2 inh = disrupts binding of human TR beta to SRC2 | P10828 | TRbeta-SRC2 peptide binding, fluorescence polarization; receptor liganded with 1 µM T3 | Potency, µM (highest dose often 106 µM), without a hit: at the top dose activity change, negative = inhibition, usual class: inhibitors | 280,000 tested, 0.065% active | AID 1469;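 also: plate controls were bound peptide for no effect and peptide without receptor for full effect; nearly all actives have a fitted effect of over 50% in size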
Target sequence (P10828 whole entry, looked up): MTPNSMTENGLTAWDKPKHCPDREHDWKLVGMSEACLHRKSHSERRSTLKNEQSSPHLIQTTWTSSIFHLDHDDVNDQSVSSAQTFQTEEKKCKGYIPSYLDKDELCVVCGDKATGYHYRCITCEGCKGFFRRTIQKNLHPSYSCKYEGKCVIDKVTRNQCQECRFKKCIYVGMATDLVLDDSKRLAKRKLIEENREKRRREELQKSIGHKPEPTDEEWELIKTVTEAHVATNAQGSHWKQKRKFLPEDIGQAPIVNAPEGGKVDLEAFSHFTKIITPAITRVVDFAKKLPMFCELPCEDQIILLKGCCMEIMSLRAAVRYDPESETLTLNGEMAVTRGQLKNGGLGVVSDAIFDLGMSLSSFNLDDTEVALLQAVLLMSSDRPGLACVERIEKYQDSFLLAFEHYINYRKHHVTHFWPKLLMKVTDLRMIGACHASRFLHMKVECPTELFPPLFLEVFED
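Compounds were added to 0.6 uM TRb ligand-binding domain and 20 nM Texas Red-labeled SRC2 peptide in Tris buffer containing 1 uM T3, incubated 5 hr at ambient temperature, then read by fluorescence polarization.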
Apoferritin bind = binds horse apoferritin like a general anesthetic | Potency, µM (titrated, usually from 77.5 µM), for the others: at the top dose activity change, negative = displacement, usual class: inhibitors | apoferritin/1-aminoanthracene competitive binding, fluorescence | 350,000 tested, 0.074% active | P02791; also: % is scaled to controls: 0 for no effect and ±100 for the full control effect; nearly all actives have a fitted effect of over 20% in size
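Read-out: endpoint 1-AMA fluorescence, excitation 380 nm and emission 535 nm, after compounds sit 10 min at room temperature with 10 uM horse-spleen apoferritin in 50% saturated 1-AMA/PBS. Values come from four-parameter Hill fits.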
Starred values were filed as active, the others as inactive; i = inactive; ? = inconclusive; nt = no result shown; ! = not confirmed by another sample; [ ] = another dose, or the depositor's remark. Unless noted, calls follow the shape of the dose curve; as a rule, active = well fitted curve in the direction sought with a large enough effect; inconclusive = small, poorly fitted or top-dose-only effect, or another doubt; inactive = no such curve, though single readings can be large; an effect the other way counts as inactive or inconclusive. Potency is read from the fitted curve at half-maximal effect.

SMILES	GoLoco inh red	TR SRC2 fluor cs	ERG-DNA inh	TRb-SRC2 inh	Apoferritin bind
Cc1ccc(Sc2ccccc2CN(C)C)c(N)c1	nt	-2.4%	nt	-3.8%	-4.4%
O=C(O)[C@H]1CCCC[C@@H]1c1c2ccc(=O)c(O)c-2oc2c(O)c(O)ccc12	-9.6%[14.2 µM]	nt	nt	nt	nt
Cc1ccc(S(=O)(=O)/N=C(/NC(=S)Nc2ccccc2)c2ccccc2)cc1	13.9%	-2.5%	-0.7%	2.4%	-6.0%
N#C/C(=C/c1ccc(N2CCOCC2)o1)c1ccc(Br)cc1	20.0%	8.4%	8.2%	4.4%	?
C=Cc1ccc(Cn2nc(-c3ccc(C)cc3)ccc2=O)cc1	nt	-0.5%	9.3%	1.6%	15.8µM*
Oc1ccc(-c2cnns2)c(O)c1	1.26µM*	-2.6%	2.6%	-3.1%	0.3%
COc1ccc(C(=O)NC23CC4CC(CC(C4)C2)C3)cc1	nt	nt	3.1%	nt	-1.2%
Nc1[nH]ncc1N=Nc1ccc(Cl)cc1	-7.2%	-3.3%	1.5%	-12.2%	31.6µM*
CN(C)C1C(=O)C(C(N)=O)=C(O)[C@@]2(O)C(=O)C3=C(O)c4c(O)ccc(Cl)c4[C@@H](O)C3C[C@@H]12 (some centres undefined)	-4.2%	0.4%	nt	3.5%	nt
O/N=C(\c1ccc(Cl)cc1Cl)c1ncc(C(F)(F)F)cc1Cl	12.3%	1.2%	-4.8%	-0.1%	17.8µM*
CC(C)CCC[C@@H](C)[C@H]1CC[C@H]2[C@@H]3CC=C4CC(O)CC[C@]4(C)[C@H]3CC[C@]12C (some centres undefined)	nt	-0.6%	nt	-0.3%	-1.0%
Fc1ccc(-c2noc3ncnc(N4CCN(c5ccccc5)CC4)c23)cc1	nt	-2.6%	1.5%	-1.7%	7.3%
COC(OC)(C(=O)c1ccccc1)c1ccccc1	nt	-2.8%[201 µM]	nt	-2.9%[201 µM]	nt
CCC/C(=N\OCC)C1=C(O)CC(O)(CC(C)S(=O)(=O)CC)CC1=O (centres undefined)	nt	4.1%[201 µM]	nt	1.0%[201 µM]	nt
O=C(O)c1ccccc1-c1c2cc(Br)c(=O)c(Br)c-2oc2c(Br)c(O)c(Br)cc12	nt	28.2µM*[fluorescent]	nt	?	283.6%
Cc1ccc2c(C)c(C(=O)N(C)C(C)c3ccon3)oc2c1C (centres undefined)	nt	nt	31.6µM*	nt	-14.7%
CCN(CC)S(=O)(=O)c1ccc(C(=O)NCc2ccc3c(c2)cc(C)n3C)cc1	-4.4%	44.7µM*[fluorescent]	31.6µM*	39.8µM*	-21.4%
O=C([O-])[C@@H]1[O][Sb+]([O][Sb+]2[O][C@H]([C@H](O)CO)[C@H](O)[C@H](C(=O)[O-])[O]2)[O][C@H]([C@H](O)CO)[C@@H]1O	nt	-3.8%	nt	-10.8%	4.1%
Cc1nc2ccccc2c(=O)n1CCc1ccccc1	nt	nt	2.3%	nt	-11.8%
N#CC1(C#N)COC23CCCCC2C1(C#N)C(=N)O3 (centres undefined)	0.891µM*	6.8%	?	-12.4%	120.2%
CCCc1ccc(-c2ccc(C(=O)Oc3ccc(Br)cc3)cc2)nc1	nt	0.0355µM*[quencher]	1.1%	-27.1%[53 µM]	48.7%
CC1CC=CC2C1C(=O)N(Cc1ccccc1)C2c1ccc2ccccc2c1Br (centres undefined)	nt	-0.3%	nt	-6.6%	9.2%
Cc1ccc(-c2ccc(=O)n(CC(=O)NCc3ccc(F)cc3)n2)cc1	-1.0%	-1.2%	10.2%	-1.7%	8.91µM*
COc1cccc(CNc2ccc3c(c2)nc(C)n3C)c1OC	nt	nt	-2.8%	nt	10.6%
Cc1nc2ccc(NS(=O)(=O)c3ccccc3Cl)cc2s1	nt	nt	-5.0%	nt	nt
SMILES	GoLoco inh red	TR SRC2 fluor cs	ERG-DNA inh	TRb-SRC2 inh	Apoferritin bind
C=C(C)C(=O)OC1(C(F)(F)F)Oc2cc(C)ccc2NC1=O (centres undefined)	-0.7%	-1.9%	-14.2%	-24.8%	17.8µM*
COc1ccc(CNC(=O)CN2C(=O)CCCc3ccccc32)cc1	nt	0.0%	-7.7%	-7.4%	0.4%
COC1=CC(=O)c2ccccc2C1=O	nt	nt	4.1%	nt	nt
Fc1ccc(-c2noc3ncnc(N4CCCCC4)c23)cc1	nt	89.1µM*[quencher]	4.2%	-23.6%	51.1%
O=Cc1ccccc1C=O	6.3%	39.8µM*[quencher]	nt	?	nt
CC(=O)Nc1ccc(NC2=CC(=O)c3ccccc3C2=O)cc1	nt	nt	0.0%	nt	-7.6%
CCn1c(CSc2n[nH]c(N)n2)nc2cc(C(=O)O)ccc21	3.55µM*	35.5µM*[fluorescent]	15.8µM*	28.2µM*	-0.1%
Cc1ccc(CNc2ncnc3ccc(-c4c(C)noc4C)cc23)cc1	nt	-0.2%	nt	3.3%	-8.5%
CC(C)c1ccc(N2C(=O)/C(=C/N(C)C)SC2=S)cc1	-182.6%	28.2µM*[fluorescent]	-163.6%	?	-18.0%
Cc1cc(=O)n(CC(=O)NC(C)c2ccccc2)c2c1c(C)nn2-c1cccc(F)c1 (centres undefined)	nt	251µM*[quencher]	4.0%	-23.5%	39.5%
Cc1ccc2cccc(NC(=O)COc3ccccc3Cl)c2n1	nt	15.8µM*[quencher]	-0.1%	-15.4%	35.6%
CCCCCCN	28.2µM*	-0.7%	nt	-0.4%	nt
O=C(c1ccc(Cl)cc1Cl)c1ncc(C(F)(F)F)cc1Cl	5.2%	-5.5%	3.5%	1.2%	?
CCOC(=O)C1(N(CC)CC)Sc2cc(C)ccc2NC1=O (centres undefined)	6.4%	-3.3%	2.8%	2.5%	-15.4%
CCc1ccc(OCC(=O)NCC(c2ccc(Cl)cc2)N2CCOCC2)cc1 (centres undefined)	nt	10µM*[quencher]	10.4%	-21.3%	71.2%
O=C(CSc1nnc(-c2ccccc2)o1)c1ccc2c(c1)OCCO2	-3.7%	0.7%	8.8%	9.1%	-10.7%
Cn1c(=O)c(NCCc2ccccc2)c2c3c(cccc31)C(=O)c1ccccc1-2	4.47µM*	44.7µM*[fluorescent]	?	28.2µM*	42.1%
Cc1noc(C)c1-c1ccc2ncnc(NCc3ccc(Br)cc3)c2c1	nt	0.1%	nt	-2.6%	?
CC(C)C[C@H](NC(=O)[C@H](C)NC(=O)CNC(=O)[C@H](CCCCN)NC(=O)[C@H](CCCN=C(N)N)NC(=O)[C@H](C)NC(=O)[C@H](Cc1ccccc1)NC(=O)[C@@H](N)CCCN=C(N)N)C(=O)N[C@@H](CCCN=C(N)N)C(=O)N[C@@H](CCC(N)=O)C(=O)N[C@@H](CCCCN)C(=O)N[C@@H](CC(N)=O)C(=O)N[C@H](C(N)=O)C(C)C	nt	-11.3%	nt	20.9%	1.0%
CCOC(=O)/C(C)=C1\NC(C)(C)Cc2ccccc21	28.2µM*	-2.6%	-3.1%	5.0%	-7.1%
Cc1ccsc1C=Nc1ccc(O)cc1	-38.1%	-9.1%	-19.2%	31.6µM*	?
CCCCCCCCCCCCCCCCn1cc[n+](Cc2ccccc2)c1C	nt	2.8%	nt	-1.2%	?
Cc1cccc(C)c1OCC(=O)Nc1ccc(S(=O)(=O)Nc2ccccn2)cc1	-3.7%	70.8µM*[quencher]	-5.6%	-5.9%	-0.7%
CN(C)c1nc(NC2CCC(NC(=O)c3ccc(F)c(F)c3)CC2)nc2ccccc12 (centres undefined)	nt	0.3%	nt	1.3%	-1.9%
